Results filed as inconclusive are left out. Active and inactive are the calls of the source. Calls follow the shape of the dose curve; as a rule, active = well fitted cell-killing curve with a large enough effect; inconclusive = small, poorly fitted or top-dose-only effect; inactive = flat fitted curve, though single readings scatter.

A short description of the assay: DAPI mCherry counterscreen qHTS for Zika virus inhibitors. Also: nearly all actives have a fitted effect of over 55% in size. An outline of the steps: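 Vero cells (5,000/well), plated overnight, given compounds then recombinant ZIKV-mCherry at MOI 1 for 48-72 hrs at 37 degrees C; PFA-fixed, Hoechst-stained and imaged; nuclei counted and mCherry-positive cells scored as percent infection.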
Potency is read from the fitted curve at half-maximal effect.

Consider `COc1ccc(S(=O)(=O)Nc2cc(-c3c(O)ccc4ccccc34)c(O)c3ccccc23)cc1`, for which the Potency was 10 µM (active).
Consider `C[C@@H](NC(=O)c1ccc(Cl)cc1)c1c(-c2ccc(F)cc2)noc1C(=O)O`, for which the Potency entry was “inactive”.
As to `CN(CC(=O)N(Cc1ccc(C2CCCCC2)cc1)c1ccc(C(=O)O)cc1)S(=O)(=O)c1c(F)c(F)c(F)c(F)c1F`, the Potency is 5.62 µM (active).
Next, `Cc1cc(C(C#N)c2ccc(Cl)cc2)c(Cl)cc1NC(=O)c1cc(I)cc(I)c1O` (stereo not drawn): 8.91 µM (active); `CC(C)(Sc1ccc(CCN(CCCCC2CCCCC2)C(=O)NC2CCCCC2)cc1)C(=O)O`: 14.1 µM (active); `O=C(O)c1cc(-c2ccc(C(F)(F)F)cc2)nc2n[nH]c(-c3ccccc3)c12`: “inactive”.
With `CC(C)(C)c1ccc(S(=O)(=O)Nc2ccc(O)c(Sc3nc4ccccc4s3)c2)cc1` the figure was 14.1 µM (active); with `CC1CCC(C(=O)N(c2cc(C#CC(C)(C)C)sc2C(=O)O)C2CCC(O)CC2)CC1` (stereo not drawn), 25.1 µM (active); with `NC(=O)c1ccc2nc(-c3ccc(Oc4ccc(Cl)cc4)cc3)[nH]c2c1`, 31.6 µM (active).
For the compound `O=C(Nc1cccc(C(=O)OCc2cc(=O)n3nc(C4CC4)sc3n2)c1)c1cccc(F)c1`, the Potency entry is “inactive”.
Regarding `O=C(Nc1cccc(C(=O)OCc2cc(=O)n3nc(C4CC4)sc3n2)c1)c1ccc(F)cc1`, the Potency result is “inactive”.
In the case of `COc1cc(Nc2nc3ccccc3nc2NS(=O)(=O)c2cccc(NC(=O)c3ccc(C)c(OC)c3)c2)cc(OC)c1`, the Potency was 4.47 µM (active).
With `N#CC1C(=O)Nc2scc(-c3ccc(-c4ccccc4O)cc3)c2C1=O` (stereo not drawn) the figure was 8.91 µM (active).
